Results: PubChem BioAssay (EPA / NIEHS)
Several values for one entry are separate records, joined by “and”; a condition that tells them apart may be missing. Equal values may be shown once. Where a structure was tested more than once in an assay, its records may differ in their call. Activity calls are given as the source filed them. The calls were made as follows: active = hit-call score of the fitted dose curve at least 0.9, where 1 is the maximum; inactive = score below 0.9.

Legend:
[1] = IUF_NPC2c_oligodendrocyte_migration_120hr: Leibniz Research Institute for Environmental Medicine (IUF) 120-hour Neural Progenitor Cell Migration Assay for Oligodendrocyte Migration (NPC2c) (AID 2284297)
Summary of the method: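 Read-out is the mean distance of O4-positive oligodendrocytes from the sphere core edge at 120 h, normalized to radial glia migration and fitted in the gain direction against DMSO. Spheres of primary human neural progenitors differentiated on laminin under continuous compound exposure.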

[2] = IUF_NPC2a_radial_glia_migration_120hr: Leibniz Research Institute for Environmental Medicine (IUF) 120-hour Neural Progenitor Cell Migration Assay for Radial Glia Migration (NPC2a) (AID 2284298)
Summary of the method: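 Readout: distance in um from sphere core edge to migration-area edge, derived from Hoechst nuclei density with a threshold-defined polynomial boundary. Spheres: hNPC, GW 16-19, 0.3 mm, on PDL/laminin; exposure 5 days; DMSO is baseline.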

[3] = IUF_NPC2a_radial_glia_migration_72hr: Leibniz Research Institute for Environmental Medicine (IUF) 72-hour Neural Progenitor Cell Migration Assay for Radial Glia Migration (NPC2a) (AID 2284299)
Summary of the method: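 Spheres of human primary neural progenitors migrate on poly-D-lysine/laminin under compound exposure at 37C, 5% CO2. The 72 h radial glia migration distance comes from brightfield images, measured manually.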

[4] = IUF_NPC2b_neuronal_migration_120hr: Leibniz Research Institute for Environmental Medicine (IUF) 120-hour Neural Progenitor Cell Migration Assay for Neuron Migration (NPC2b) (AID 2284300)
Summary of the method: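 Read-out is mean distance from sphere edge to each TUBB3-positive neuron at 120 h, expressed relative to radial glia migration distance and to DMSO baseline. Single 0.3 mm human NPC spheres differentiated on laminin under continuous compound exposure.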

[5] = IUF_NPC3_neuronal_differentiation_120hr: Leibniz Research Institute for Environmental Medicine (IUF) 120-hour Neuronal Differentiation Assay (NPC3) (AID 2284301)
Summary of the method: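 Neuronal differentiation of primary human neural progenitors measured by high-content imaging: percent TUBB3+ of Hoechst+ nuclei within migrated area at 120 h, seven-point serial dilution plus solvent control, gain or loss relative to DMSO.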

[6] = IUF_NPC4_neurite_length_120hr: Leibniz Research Institute for Environmental Medicine (IUF) 120-hour Neuronal Morphology Assay for Neurite Length (NPC4) (AID 2284302)
Summary of the method: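 Neurons from differentiating human fetal neural progenitor spheres are scored for average neurite length after five days of compound exposure. Fitting uses DMSO as negative control.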

[7] = BSK_MyoF_SRB: Viability Assessment in the BioMAP Diversity Plus: MyoF Assay (AID 2284267); conditions: primary human lung fibroblasts;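 also: total protein by SRB absorbance in parallel cultures as cytotoxicity measure; cells assessed 24 h after compound addition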
Summary of the method: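 In this viability endpoint, fibroblasts from human lung are treated for 24 h, TCA-fixed, SRB-stained (0.1%) and read at 560 nm. Gain of signal relative to DMSO defines activity.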

[8] = read-out: Matrix Metallopeptidase 1 (MMP1), MMP1 (gene 4312); assay: BSK_MyoF_MMP1: BioMAP Diversity Plus: MyoF Assay for Matrix Metallopeptidase 1 (MMP1) Biomarker Activity (AID 2284268); conditions: primary human lung fibroblasts
Summary of the method: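 Lung fibroblast cultures were dosed with test chemicals and, after 24 h, MMP1 levels were measured by ELISA; responses were referenced to DMSO and analysed for increases.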

[9] = read-out: TIMP metallopeptidase inhibitor 1 (TIMP1), TIMP1 (gene 7076); assay: BSK_MyoF_TIMP1: BioMAP Diversity Plus: MyoF Assay for TIMP metallopeptidase inhibitor 1 (TIMP1) Biomarker Activity (AID 2284269); conditions: primary human lung fibroblasts
Summary of the method: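 Primary human lung fibroblasts, MyoF multiplex system; chemical exposure 24 h; TIMP-1 by ELISA; positive fitting direction vs DMSO control.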

[10] = read-out: Intercellular Adhesion Molecule 1 (ICAM1), ICAM1 (gene 3383); assay: BSK_BE3C_ICAM1: BioMAP Diversity Plus: BE3C Assay for Intercellular Adhesion Molecule 1 (ICAM1) Biomarker Activity (AID 2284278); conditions: primary human bronchial epithelial cells;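 also: cell-surface ICAM-1 protein level quantified by ELISA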
Summary of the method: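 hu bronchial epithelial primary cells, 24 h cpd exposure, ICAM-1 ELISA; gain-of-signal fit vs DMSO baseline.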

[11] = read-out: Interferon-inducible T-cell alpha chemoattractant (ITAC), CXCL11 (gene 6373); assay: BSK_BE3C_ITAC: BioMAP Diversity Plus: BE3C Assay for Interferon-inducible T-cell alpha chemoattractant (ITAC) Biomarker Activity (AID 2284279); conditions: primary human bronchial epithelial cells
Summary of the method: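 Steps: dose human bronchial epithelial cells with chemical; incubate 24 h; measure I-TAC by ELISA; fit endpoint in positive direction against DMSO control. Cytotoxicity was checked in parallel cultures by SRB staining at harvest.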

[12] = read-out: Interleukin-8 (IL8), CXCL8 (gene 3576); assay: BSK_BE3C_IL8: BioMAP Diversity Plus: BE3C Assay for Interleukin-8 (IL8) Biomarker Activity (AID 2284280); conditions: primary human bronchial epithelial cells
Summary of the method: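 Measured at 24 h after treatment, IL-8 from human primary bronchial epithelial cells is determined by ELISA, and the response is modelled as increasing relative to DMSO negative control.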

[13] = read-out: Epidermal growth factor receptor (EGFR), EGFR (gene 1956); assay: BSK_BE3C_EGFR: BioMAP Diversity Plus: BE3C Assay for Epidermal growth factor receptor (EGFR) Biomarker Activity (AID 2284281); conditions: primary human bronchial epithelial cells
Summary of the method: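 Measured 24 h after dosing in primary human bronchial epithelial cultures, EGFR was read by ELISA; gain of signal over DMSO control defined activity.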

KRT18 (gene 3875) = assay: BSK_BE3C_Keratin818: BioMAP Diversity Plus: BE3C Assay for Keratin 818 Biomarker Activity (AID 2284282); conditions: primary human bronchial epithelial cells
Summary of the method: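 In this multiplexed primary-cell system, bronchial epithelial cells were dosed and harvested at 24 h. Keratin 8/18 was determined by ELISA and analysed for increases over DMSO controls.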

[14] = read-out: Matrix Metallopeptidase 9 (MMP9), MMP9 (gene 4318); assay: BSK_BE3C_MMP9: BioMAP Diversity Plus: BE3C Assay for Matrix Metallopeptidase 9 (MMP9) Biomarker Activity (AID 2284283); conditions: primary human bronchial epithelial cells
Summary of the method: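 BE3C, human bronchial epithelial primary cells; 24 h post-dose; MMP-9 by ELISA; positive fit vs DMSO; SRB (0.1%, TCA-fixed, 560 nm) parallel cytotox.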

[15] = read-out: Plasminogen activator inhibitor-1 (PAI1), SERPINE1 (gene 5054); assay: BSK_CASM3C_PAI1: BioMAP Diversity Plus: CASM3C Assay for Plasminogen activator inhibitor-1 (PAI1) Biomarker Activity (AID 2284284); conditions: primary human coronary artery smooth muscle cells;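 also: PAI-1 protein level measured by ELISA 24 h after dosing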
[16] = read-out: Monocyte Chemoattractant Protein-1 (MCP1), CCL2 (gene 6347); assay: BSK_hDFCGF_MCP1: BioMAP Diversity Plus: hDFCGF Assay for Monocyte Chemoattractant Protein-1 (MCP1) Biomarker Activity (AID 2284285); conditions: primary human foreskin fibroblasts
Summary of the method: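 MCP-1 ELISA readout was taken 24 hours after dosing primary human dermal fibroblasts in the hDFCGF system, with DMSO as baseline. Parallel sulforhodamine B staining of total protein tracked overt cytotoxicity.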

[17] = read-out: Intercellular Adhesion Molecule 1 (ICAM1), ICAM1 (gene 3383); assay: BSK_hDFCGF_ICAM1: BioMAP Diversity Plus: hDFCGF Assay for Intercellular Adhesion Molecule 1 (ICAM1) Biomarker Activity (AID 2284287); conditions: primary human foreskin fibroblasts
Summary of the method: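 ICAM-1 ELISA readout 24 h after dosing, DMSO as baseline, in human dermal foreskin fibroblast cultures. Cytotoxicity checked in parallel wells by SRB staining (0.1% SRB, 10% TCA fixation, 560 nm).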

[18] = read-out: TIMP metallopeptidase inhibitor 2 (TIMP2), TIMP2 (gene 7077); assay: BSK_hDFCGF_TIMP2: BioMAP Diversity Plus: hDFCGF Assay for TIMP metallopeptidase inhibitor 2 (TIMP2) Biomarker Activity (AID 2284289); conditions: primary human foreskin fibroblasts
Summary of the method: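 Primary human foreskin fibroblasts in the hDFCGF system, dosed for 24 h; TIMP-2 level measured by ELISA, fitted in the positive direction against DMSO; cytotoxicity checked in parallel by sulforhodamine B total protein staining.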

[19] = read-out: Thrombomodulin, THBD (gene 7056); assay: BSK_LPS_Thrombomodulin: BioMAP Diversity Plus: LPS Assay for Thrombomodulin Biomarker Activity (AID 2284296); conditions: primary human HUVEC with PBMC
Summary of the method: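 Thrombomodulin on the surface of LPS-activated endothelial/PBMC co-cultures was quantified by ELISA at 24 hours post-dosing, with DMSO as baseline. Parallel SRB total-protein staining flagged overt cytotoxicity.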

Nc1ncn([C@@H]2O[C@H](CO)[C@@H](O)[C@H]2O)c(=O)n1
outcome [1]: inactive | outcome [2]: inactive | outcome [3]: inactive | outcome [4]: inactive | outcome [5]: inactive | outcome [6]: inactive

C=CCOCC(O)CCl (configuration not stated)
outcome [7]: inactive | outcome [8]: inactive | outcome [9]: inactive

CC(C)(c1cc(Br)c(OCCO)c(Br)c1)c1cc(Br)c(OCCO)c(Br)c1
AC50 [7]: 5.78 µM (active) | AC50 [8]: 9.32 µM (active) | AC50 [9]: 9.33 µM (active)

CC1(C)S[C@@H]2[C@H](NC(=O)COc3ccccc3)C(=O)N2[C@H]1C(=O)O
outcome [1]: inactive | outcome [2]: inactive | outcome [3]: inactive | outcome [4]: inactive | outcome [5]: inactive | outcome [6]: inactive

O=C(c1ccc(O)cc1)c1ccc(O)cc1O
outcome [10]: inactive | outcome [11]: inactive | outcome [12]: inactive | outcome [13]: inactive | outcome (KRT18 (gene 3875)): inactive | AC50 [14]: 20 µM (active) and 9.6 µM (active) | outcome [15]: inactive | outcome [16]: inactive | outcome [17]: inactive | outcome [18]: inactive | outcome [19]: inactive

Nc1ccc(N)c(Cl)c1
outcome [10]: inactive | outcome [11]: inactive | AC50 [12]: 5.71 µM (active) | outcome [12]: inactive | outcome [13]: inactive | outcome (KRT18 (gene 3875)): inactive | AC50 [14]: 15.2 µM (active) and 7.82 µM (active) | outcome [15]: inactive | AC50 [16]: 28.9 µM (active) | outcome [17]: inactive | AC50 [18]: 28.1 µM (active) and 28.9 µM (active) | outcome [19]: inactive

CCCCC(CC)COCC1CO1 (configuration not stated)
outcome [10]: inactive | outcome [11]: inactive | outcome [12]: inactive | outcome [13]: inactive | outcome (KRT18 (gene 3875)): inactive | outcome [14]: inactive | outcome [15]: inactive | outcome [16]: inactive | outcome [17]: inactive | outcome [18]: inactive | outcome [19]: inactive
